Data reported in PubChem BioAssay (EPA / NIEHS).
“And” between values parts separate entries of the source, which are not always exact repeats. Equal entries are not always repeated. More than one record can exist for a structure, and the calls need not agree. The source made the active and inactive calls. How the source made its calls: active means hit-call score of the fitted dose curve at least 0.9, where 1 is the maximum; inactive means score below 0.9.

Experiments:
[1] = BSK_hDFCGF_Proliferation: Cell Proliferation Assessment in the BioMAP Diversity Plus: hDFCGF Assay (AID 2283059); conditions: primary human foreskin fibroblasts;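 further: curves fitted for both rise and fall of signal versus DMSO baseline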
Summary of the method: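 Sub-confluent human foreskin fibroblast cultures receive test chemical […]. Relative cell number is quantified by sulforhodamine B staining (0.1%, after 10% TCA fixation) at 560 nm, with bidirectional fitting referenced to DMSO.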

[2] = read-out: Macrophage colony-stimulating factor (MCSF), CSF1 (gene 1435); assay: BSK_hDFCGF_MCSF: BioMAP Diversity Plus: hDFCGF Assay for Macrophage colony-stimulating factor (MCSF) Biomarker Activity (AID 2283060); conditions: primary human foreskin fibroblasts; actives raise or lower the signal
Summary of the method: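 M-CSF levels read by ELISA at 24 h post-dosing in human skin fibroblasts. Parallel cultures stained with SRB assessed cytotoxicity at the same time point; response fitted in both directions against the DMSO baseline.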

[3] = BSK_hDFCGF_SRB: Viability Assessment in the BioMAP Diversity Plus: hDFCGF Assay (AID 2283061); conditions: primary human foreskin fibroblasts;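 further: cells exposed to compound for 24 h before the read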
Summary of the method: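 Viability was read as total protein: after 10% TCA fixation, wells were stained with 0.1% sulforhodamine B and read at 560 nm. Primary human foreskin fibroblasts were dosed for 24 h, with bidirectional fitting versus DMSO.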

[4] = read-out: TIMP metallopeptidase inhibitor 1 (TIMP1), TIMP1 (gene 7076); assay: BSK_hDFCGF_TIMP1: BioMAP Diversity Plus: hDFCGF Assay for TIMP metallopeptidase inhibitor 1 (TIMP1) Biomarker Activity (AID 2283062); conditions: primary human foreskin fibroblasts; actives raise or lower the signal
Summary of the method: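 TIMP-1 measured by ELISA 24 h after chemical dosing of primary human skin fibroblasts, with gain or loss fitted relative to DMSO. Parallel SRB staining (560 nm) monitored overt cytotoxicity.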

[5] = read-out: Plasminogen activator inhibitor-1 (PAI1), SERPINE1 (gene 5054); assay: BSK_hDFCGF_PAI1: BioMAP Diversity Plus: hDFCGF Assay for Plasminogen activator inhibitor-1 (PAI1) Biomarker Activity (AID 2283066); conditions: primary human foreskin fibroblasts; actives raise or lower the signal
Summary of the method: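 ELISA readout of PAI-1 from primary human skin fibroblast cultures, 24 h after compound addition. Gain or loss of signal was fitted bidirectionally against DMSO baseline.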

[6] = read-out: Intercellular Adhesion Molecule 1 (ICAM1), ICAM1 (gene 3383); assay: BSK_KF3CT_ICAM1: BioMAP Diversity Plus: KF3CT Assay for Intercellular Adhesion Molecule 1 (ICAM1) Biomarker Activity (AID 2283067); conditions: primary human keratinocytes with fibroblasts; actives raise or lower the signal
Summary of the method: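 Cell-surface ICAM-1 was measured by ELISA 24 h after dosing primary human skin keratinocytes co-cultured with fibroblasts. Parallel SRB staining tracked overt cytotoxicity. Gain or loss of signal was fitted relative to DMSO.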

[7] = read-out: Interferon-gamma inducible Protein 10 (IP10), CXCL10 (gene 3627); assay: BSK_KF3CT_IP10: BioMAP Diversity Plus: KF3CT Assay for Interferon-gamma inducible Protein 10 (IP10) Biomarker Activity (AID 2283068); conditions: primary human keratinocytes with fibroblasts; actives raise or lower the signal
Summary of the method: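 ELISA read-out of IP-10 after 24 h chemical dosing of human skin primary co-culture (keratinocytes, foreskin fibroblasts). Gain or loss of signal relative to DMSO, bidirectional curve fit.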

[8] = BSK_KF3CT_SRB: Viability Assessment in the BioMAP Diversity Plus: KF3CT Assay (AID 2283069); conditions: primary human keratinocytes with fibroblasts;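 further: total protein by sulforhodamine B staining as a cytotoxicity measure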
Summary of the method: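 SRB read-out at 560 nm (0.1% stain, TCA-fixed cells) gauges overt cytotoxicity in a human skin keratinocyte–fibroblast co-culture 24 h post-dosing. Signal change was fitted bidirectionally relative to DMSO control.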

[9] = read-out: Interleukin-1 alpha (IL1a), IL1A (gene 3552); assay: BSK_KF3CT_IL1a: BioMAP Diversity Plus: KF3CT Assay for Interleukin-1 alpha (IL1a) Biomarker Activity (AID 2283070); conditions: primary human keratinocytes with fibroblasts; actives raise or lower the signal
Summary of the method: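 Primary skin co-culture (keratinocytes, foreskin fibroblasts), 24 h exposure; ELISA for IL-1a; bidirectional curve fit vs DMSO.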

[10] = read-out: TIMP metallopeptidase inhibitor 2 (TIMP2), TIMP2 (gene 7077); assay: BSK_KF3CT_TIMP2: BioMAP Diversity Plus: KF3CT Assay for TIMP metallopeptidase inhibitor 2 (TIMP2) Biomarker Activity (AID 2283071); conditions: primary human keratinocytes with fibroblasts; actives raise or lower the signal
Summary of the method: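 ELISA readout of TIMP-2 in keratinocyte plus foreskin fibroblast co-cultures (human skin primary cells), 24 h post-dose. Gain or loss of signal fitted relative to DMSO.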

[11] = read-out: C-C motif chemokine 2 (Homo sapiens) (UniProt P13500); assay: BSK_KF3CT_MCP1: BioMAP Diversity Plus: KF3CT Assay for Monocyte Chemoattractant Protein 1 (MCP1/CCL2) Biomarker Activity (AID 2283073); conditions: primary human keratinocytes with fibroblasts; actives raise or lower the signal
Summary of the method: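 ELISA read-out of MCP-1, 24 h post-dose, in primary human skin keratinocytes co-cultured with fibroblasts. Parallel SRB staining monitors cytotoxicity; changes fitted both directions relative to DMSO.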

[12] = read-out: Matrix Metallopeptidase 9 (MMP9), MMP9 (gene 4318); assay: BSK_KF3CT_MMP9: BioMAP Diversity Plus: KF3CT Assay for Matrix Metallopeptidase 9 (MMP9) Biomarker Activity (AID 2283074); conditions: primary human keratinocytes with fibroblasts; actives raise or lower the signal;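 on AC50: MMP9 protein level quantified by ELISA in the co-culture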
Summary of the method: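 ELISA read-out of MMP-9 at 24 h post-dosing in a co-culture of human skin keratinocytes and foreskin fibroblasts. Gain or loss of signal was fitted in both directions against DMSO.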

CD40, CD40 (gene 958) = assay: BSK_LPS_CD40: BioMAP Diversity Plus: LPS Assay for CD40 Biomarker Activity (AID 2283076); conditions: primary human HUVEC with PBMC; actives raise or lower the signal
Summary of the method: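 In the LPS system of human endothelial cells with peripheral blood mononuclear cells, CD40 levels were read by ELISA 24 h post-treatment. Signal changes in either direction were fitted against the DMSO baseline, with parallel SRB protein staining.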

[13] = read-out: E-selectin (Homo sapiens) (UniProt P16581); assay: BSK_LPS_Eselectin: BioMAP Diversity Plus: LPS Assay for Eselectin Biomarker Activity (AID 2283077); conditions: primary human HUVEC with PBMC; actives raise or lower the signal
Summary of the method: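 E-selectin ELISA on LPS-stimulated endothelial cell/PBMC co-cultures, read 24 h post-treatment; gains and losses fitted against DMSO. Parallel SRB staining (0.1% SRB after 10% TCA fixation, 560 nm) flags overt cytotoxicity.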

[14] = read-out: Interleukin-8 (IL8), CXCL8 (gene 3576); assay: BSK_LPS_IL8: BioMAP Diversity Plus: LPS Assay for Interleukin-8 (IL8) Biomarker Activity (AID 2283078); conditions: primary human HUVEC with PBMC; actives raise or lower the signal
Summary of the method: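 ELISA read-out of IL-8 after 24 h chemical treatment of LPS-activated endothelial/PBMC human primary co-cultures. Changes either up or down relative to DMSO; overt cytotoxicity checked by sulforhodamine B staining in parallel wells.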

[15] = read-out: Monokine induced gamma interferon (MIG), CXCL9 (gene 4283); assay: BSK_hDFCGF_MIG: BioMAP Diversity Plus: hDFCGF Assay for Monokine induced gamma interferon (MIG) Biomarker Activity (AID 2283063); conditions: primary human foreskin fibroblasts; actives raise or lower the signal
Summary of the method: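 Human primary foreskin fibroblasts in the hDFCGF system, exposed to test chemical for 24 h; MIG measured by ELISA. Bidirectional curve fitting against DMSO negative control as activity baseline.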

[16] = read-out: Matrix Metallopeptidase 1 (MMP1), MMP1 (gene 4312); assay: BSK_hDFCGF_MMP1: BioMAP Diversity Plus: hDFCGF Assay for Matrix Metallopeptidase 1 (MMP1) Biomarker Activity (AID 2283064); conditions: primary human foreskin fibroblasts; actives raise or lower the signal
Summary of the method: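 ELISA read-out of MMP1 from human foreskin fibroblasts (primary skin cells), 24 h post-dose. Gain or loss of signal was fitted bidirectionally versus DMSO negative control; cytotoxicity was checked by SRB in parallel cultures.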

[17] = read-out: Transforming growth factor beta 1 (TGFb1), TGFB1 (gene 7040); assay: BSK_KF3CT_TGFb1: BioMAP Diversity Plus: KF3CT Assay for Transforming growth factor beta 1 (TGFb1) Biomarker Activity (AID 2283072); conditions: primary human keratinocytes with fibroblasts; actives raise or lower the signal
Summary of the method: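 Read-out: ELISA for TGF-b1 in keratinocyte/foreskin fibroblast human skin co-culture, 24 h after dosing; bidirectional curve fit vs DMSO baseline; gain or loss of signal scored.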

[18] = read-out: urokinase plasminogen activator (uPA), PLAU (gene 5328); assay: BSK_KF3CT_uPA: BioMAP Diversity Plus: KF3CT Assay for urokinase plasminogen activator (uPA) Biomarker Activity (AID 2283075); conditions: primary human keratinocytes with fibroblasts; actives raise or lower the signal
Summary of the method: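 Skin co-culture (keratinocytes + foreskin fibroblasts), human primary; 24 h post-dose; uPA by ELISA; gain/loss fit vs DMSO baseline.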

Measured: AC50

E-selectin (Homo sapiens), sequence (P16581 whole entry, looked up): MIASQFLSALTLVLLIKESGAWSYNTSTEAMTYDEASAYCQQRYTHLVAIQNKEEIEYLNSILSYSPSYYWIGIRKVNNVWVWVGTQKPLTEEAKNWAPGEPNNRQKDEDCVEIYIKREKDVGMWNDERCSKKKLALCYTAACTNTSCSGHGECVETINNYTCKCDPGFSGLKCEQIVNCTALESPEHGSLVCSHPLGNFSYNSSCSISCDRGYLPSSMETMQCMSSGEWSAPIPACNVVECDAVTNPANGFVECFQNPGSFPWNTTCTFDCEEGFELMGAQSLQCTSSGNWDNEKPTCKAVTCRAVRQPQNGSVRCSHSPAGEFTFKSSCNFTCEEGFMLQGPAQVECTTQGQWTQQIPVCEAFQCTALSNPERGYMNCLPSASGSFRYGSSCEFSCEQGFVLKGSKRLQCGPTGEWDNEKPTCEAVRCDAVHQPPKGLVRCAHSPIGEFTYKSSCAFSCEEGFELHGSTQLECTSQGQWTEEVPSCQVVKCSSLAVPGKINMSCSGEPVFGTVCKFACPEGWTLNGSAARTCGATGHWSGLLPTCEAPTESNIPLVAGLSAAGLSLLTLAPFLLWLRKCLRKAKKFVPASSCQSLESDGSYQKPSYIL

Oc1ccc(C(c2ccc(O)cc2)(C(F)(F)F)C(F)(F)F)cc1
active: [1] 12.4 µM | [2] 14.8 µM | [3] 13.7 µM | [4] 15.8 µM | [5] 12.8 µM | [6] 37.7 µM | [7] 17.3 µM | [8] 24.1 µM | [9] 32.1 µM | [10] 21.1 µM | [11] 17.7 µM | [12] 20 µM | CD40, CD40 (gene 958) 18 µM | [13] 32.4 µM | [14] 32.1 µM

Oc1ccc(Cl)cc1Cl
not listed: [18]
inactive: all other assays above

O=S(=O)(O)C(F)(F)C(F)(F)C(F)(F)C(F)(F)C(F)(F)C(F)(F)F
active: [14] 14.6 µM and 43.9 µM
inactive: [1] | [2] | [3] | [4] | [15] | [16] | [5] | [6] | [7] | [8] | [9] | [10] | [11] | [12] | CD40, CD40 (gene 958) | [13] | [14]

Cc1ccccc1O
not listed: [17]
inactive: all other assays above

COc1ccc(O)c(C(C)(C)C)c1
not listed: [17] | [18]
inactive: all other assays above
